Consider 58 compounds from ChEMBL document CHEMBL3988442, “University of Dundee, Small-Polar-MMV Screening Library” (2021).

Each structure is given as a SMILES string. Among all 48,000 compounds or so, about 13,000 (27%) showed an effect of 50% or more. The list shows a part of the results.

The test system of the assay is Wolbachia pipientis. Kind of assay: Anti-Wolbachia Cell-Based Screen. Conditions: 5 µM. More on the design: scale not given: in the data most compounds retested in dose-response had high values. Type of assay: functional.
Turning to `Cc1n[nH]c(=O)c2c(NC(=O)CN3CCOCC3C)oc(C)c12` (stereo not drawn), the “Percent Effect” value is 12.8%.

Regarding `CNc1cc2c(nn1)CCN(C(=O)c1cccc3c1OCO3)C2`, the “Percent Effect” value is recorded as -1.864%.

As for `COCC1CN(C(=O)Nc2cc(C(F)(F)F)ccc2F)CCO1` (stereo not drawn), the “Percent Effect” value was -13.47%.

As for `c1ccc(Cn2cc(CNCC3CCCN3c3cccnn3)cn2)cc1` (stereo not drawn), the “Percent Effect” value is recorded as 20.91%.

Take `COc1ccc(N2CCN(C(=O)COc3nccc(C)n3)CC2)cc1`: the “Percent Effect” value is on record as 79.4%.

On to `CC1(C)OCC(CNC(=O)c2cnn(-c3ccc(Cl)cc3)c2N)O1` (stereo not drawn), for which the “Percent Effect” value is given as -2.312%.

Take `Cc1ccc(Cl)c(CN2CCN(C)C(C(=O)O)C2)c1F` (stereo not drawn): the “Percent Effect” value is reported as 102.6%.

As to `CS(=O)(=O)N1CCO[C@@H]2CN(C(=O)N3CCCC3)CC[C@@H]2C1`, the “Percent Effect” value was 106.3%.

For the compound `Nc1nccnc1CC1CCCN(Cc2cccc3[nH]ccc23)C1` (stereo not drawn), the “Percent Effect” value was 126.9%.

With `CN(CC(=O)NCCC#N)C(c1ccccc1)c1ccc(F)cc1` (stereo not drawn), the “Percent Effect” value is on record as 2.68%.

Turning to `Cc1nn(C)c(N(C)C)c1CNCc1cnn(Cc2ccccc2)c1`, the “Percent Effect” value is 0.347%.

Consider `COc1ccnc(NC(=O)c2cnccn2)c1`, for which the “Percent Effect” value is recorded as 0.1681%.

In the case of `Cc1cc(C)c2nc(C)c(C(=O)N3CCC(CCN(C)C)CC3)cc2c1`, the “Percent Effect” value is on record as 84.1%.

Take `CCOc1ccc(Cl)c(C(=O)N2CCN(C(=O)OC)CC2)n1`: the “Percent Effect” value is listed as 106.5%.

Take `Cc1ncn(-c2cc(N3CCN(S(C)(=O)=O)CC3)ncn2)c1C`: the “Percent Effect” value is -0.4612%.

In the case of `CN1CCCC(c2cccc(CCC(=O)NCC3(C)COC3)n2)C1` (stereo not drawn), the “Percent Effect” value was 99.75%.

As for `CN(C)S(=O)(=O)c1ccc(CN2CCCC2c2cccs2)o1` (stereo not drawn), the “Percent Effect” value is recorded as 169.9%.

As for `Cc1nnc(CN(Cc2cccc(Cl)c2)C(C)C)o1`, the “Percent Effect” value is recorded as -3.327%.

Take `Fc1ccccc1CN1C[C@H](OCC2CCOCC2)[C@H]2OCCC[C@H]21.O=C(O)C(F)(F)F`: the “Percent Effect” value was -9.213%.

Regarding `CCOc1ccc(-n2ccc3nc(N4CCCC4)ncc3c2=O)cc1`, the “Percent Effect” value is listed as -8.321%.

For `CC(C)c1ccc(C(O)CN2CCN(Cc3nccn3C)CC2)cc1` (stereo not drawn), the “Percent Effect” value was determined as 94.53%.

Regarding `CCOC(=O)c1coc(N2CCC(C(O)CC(C)C)CC2)n1` (stereo not drawn), the “Percent Effect” value is -3.785%.

With `CCS(=O)(=O)N1CCC2(CC(=O)N(c3cncnc3)C2)C1` (stereo not drawn), the “Percent Effect” value is reported as -9.187%.

On to `CNC(=O)CN1CC[C@H]2CN(C(=O)c3cccc(C)c3)C[C@H]2C1.O=C(O)C(F)(F)F`, for which the “Percent Effect” value came out at 104.9%.

Consider `O=C(O)C(F)(F)F.O=C(c1n[nH]c2c1CCN(Cc1nccs1)C2)N1CCCC1`, for which the “Percent Effect” value was 1.297%.

Turning to `CCCN1CCc2nc(SCc3ccccc3F)[nH]c(=O)c2C1`, the “Percent Effect” value came out at 16.02%.

As for `CN(Cc1n[nH]c(=O)n1Cc1ccco1)S(C)(=O)=O`, the “Percent Effect” value is listed as 13.53%.

Take `Cl.N[C@@H](Cc1ccccc1)c1nnc(S(=O)(=O)Cc2cccc(Cl)c2)o1`: the “Percent Effect” value is 90.15%.

Regarding `COc1ccc(S(=O)(=O)N2CCCC3(CCCN3S(C)(=O)=O)C2)cc1` (stereo not drawn), the “Percent Effect” value is -14.23%.

With `COc1cc(N2CCCC(c3nccn3Cc3ccncc3)C2)ncn1` (stereo not drawn), the “Percent Effect” value is reported as 26.87%.

As for `O=C(c1sccc1C1CC1)N1CCN(Cc2cscn2)CC1`, the “Percent Effect” value is listed as 132.1%.

As for `CC(C)OCCC(=O)Nc1c(-c2ccc(F)cc2)ncn1C`, the “Percent Effect” value is recorded as 6.912%.

Consider `COC1CCN(S(=O)(=O)N2CCCC2c2ccco2)CC1` (stereo not drawn), for which the “Percent Effect” value is listed as -19.32%.

As for `Cc1cc(-c2c[nH]nc2C2CCCCN2C(=O)c2ccccc2)on1` (stereo not drawn), the “Percent Effect” value stood at 116.8%.

For `CCn1cnnc1CNC(=O)N(C)Cc1ccc(F)c(F)c1`, the “Percent Effect” value was -10.5%.

Turning to `O=C(c1cccs1)N1C[C@H]2CC[C@@]3(N=C(c4ccccc4)NC3=O)[C@H]2C1`, the “Percent Effect” value was 7.494%.

As to `N#Cc1cn(CCCN2CCc3ccccc3C2)c(=O)[nH]c1=O`, the “Percent Effect” value stood at -8.057%.

For the compound `O=S1(=O)C[C@@H]2[C@H](C1)N(S(=O)(=O)N1CCCC1)CCN2Cc1ccccc1`, the “Percent Effect” value was -24.95%.

Take `CC(=O)N1CCO[C@@H]2CN(C(=O)c3ccc4ccccc4c3)CC[C@@H]2C1`: the “Percent Effect” value is given as 3.224%.

`O=C(O)C(F)(F)F.OCCN1CCC(F)(F)C2(CCN(c3cnccn3)C2)C1` (stereo not drawn): the “Percent Effect” value came out at 101.7%.

Turning to `CC(=O)NCc1ccc(S(=O)(=O)NC(=O)c2ccc3c(c2)COC3)s1`, the “Percent Effect” value is recorded as -2.938%.

With `CC(=O)c1cccc(OCCCC(=O)N(C)CCC(F)(F)F)c1`, the “Percent Effect” value is 2.017%.

Consider `C[S+]([O-])c1nncn1CCCc1ccc(Cl)cc1` (stereo not drawn), for which the “Percent Effect” value was found to be 1.023%.

`NS(=O)(=O)c1cnn(-c2ccc(NC(=O)C3CCCCC3)cn2)c1`: the “Percent Effect” value was -15.76%.

As to `O=C(NCC1CCOC1)c1cc(-c2ccc(F)cc2)[nH]n1` (stereo not drawn), the “Percent Effect” value amounted to -3.417%.

Turning to `CC(=O)Nc1ccc2nc(-c3nccn3CC(C)(C)CO)ccc2c1`, the “Percent Effect” value is listed as 3.908%.

In the case of `Cn1cc(S(=O)(=O)N2CCN(S(=O)(=O)c3ccc(Br)s3)CC2)cn1`, the “Percent Effect” value worked out at 96.55%.

In the case of `Fc1ccc(CNCC2Cn3nncc3CO2)cc1.O=C(O)C(F)(F)F` (stereo not drawn), the “Percent Effect” value came to 10.26%.

For the compound `COc1ccc(NC(=O)CCc2c(C)nc3cc(O)nn3c2C)cn1`, the “Percent Effect” value worked out at 3.127%.

For `CC(C)C1CN(S(=O)(=O)c2cccc(C#N)c2)CCS1` (stereo not drawn), the “Percent Effect” value is reported as -18.57%.

Regarding `CCCn1cc(-c2ccnc(NC3CCCc4ccccc43)n2)c(C)n1` (stereo not drawn), the “Percent Effect” value is listed as 2.739%.

Regarding `CCCOC(C)Cn1ccc2[nH]c(=O)c(C#N)cc2c1=O` (stereo not drawn), the “Percent Effect” value was -62.19%.

In the case of `CCOC(=O)NC1CCCN(c2cncc(Br)c2)C1` (stereo not drawn), the “Percent Effect” value was determined as -1.321%.

In the case of `Cc1cc(C)n2ncc(CN3CCC(Cn4cc(CO)nn4)CC3)c2n1`, the “Percent Effect” value was 8.529%.

With `CCC(=O)Nc1ccc2c(c1)C1(CCOCC1)CN2CCF.O=C(O)C(F)(F)F`, the “Percent Effect” value worked out at 102.7%.

On to `Cc1cccc(COc2ccc(C(C)NS(N)(=O)=O)cc2)c1` (stereo not drawn), for which the “Percent Effect” value turned out to be 134.5%.

For `CN1CCCC1c1cccc(Cc2ccccc2F)n1` (stereo not drawn), the “Percent Effect” value is listed as -8.343%.

With `O=C(O)C1(Cc2ccc(F)cc2)CCCN(Cc2ccncc2)C1` (stereo not drawn), the “Percent Effect” value was -12.28%.
